Growth data for 40 molecules are collected here from PubChem BioAssay (NCI).

The structures appear in SMILES notation. This is part of a sample that, as a whole, favours compounds with a hit. Of some 83,000 tested, about 20% had one in any assay.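 How to read the values: 0–100, growth inhibition (40 = 60% inhibited); 0, no net growth; -100 to 0, cell death (-40 = 40% of starting cells died; -100 = all dead).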 Calls of active or inactive are those of the source. Rule for the calls: active = growth percent below 10; inactive = the rest.

One assay has as its system HCT-15 colon. Put plainly: NCI-60 one-dose screen, 48 h (100 = growth as untreated, 0 = no growth, -100 = all killed). Conditions: 10 µM.
Consider `O=C(Nc1cccc2c1CCCC2)c1cc2ccccc2cc1O`, for which the growth is 30.8% (inactive).
On to `O=C1/C=C/[C@@H](O)[C@@H]2C[C@@H](O)C[C@H]2/C=C/CCC[C@H](CCc2ccc(NC(=S)Nc3ccc4c(c3)C(=O)OC43c4ccc(O)cc4Oc4cc(O)ccc43)cc2)O1`, for which the growth is 3.98% (active).
Turning to `COc1cc(/C=C/c2cc(/C=C/c3ccc(O)c(OC)c3)nc(N)n2)ccc1O`, the growth was 29.5% (inactive).
With `CC(=O)Oc1cc(OC(C)=O)c2ccccc2c1OC(C)=O`, the growth is 81.3% (inactive).
As to `CCOc1ccccc1/C=N\N=C\c1ccccc1O`, the growth is 100% (inactive).

The next assay deals with HT29 colon. Described as above. Conditions: 10 µM.
With `COc1ccc(/C=C2\CCCC3=C2NC(N)=NC3c2ccc(OC)cc2)cc1` (stereo not given), the growth was 93.2% (inactive).
The same measure, in the same setting: next, `CN(C)CCCOc1cccc(NC2=C(Cl)C(=O)C(Nc3cccc(OCCCN(C)C)c3)=C(Cl)C2=O)c1`: -67.4% (active); `N#CC1=C(N)Oc2cc(N)ccc2C1c1cccnc1` (stereo not given): 93.8% (inactive); `COc1cc(/C=C/c2cc(/C=C/c3ccc(O)c(OC)c3)n(C(=O)Nc3ccc(C)cc3)n2)ccc1O`: -22.4% (active).
For the molecule `Cc1ccc(-n2nnnc2N)c(C)c1`, the growth was 123% (inactive).
As to `CCCCN(CCCC)C(=O)[C@H](CC)[C@@H]1CC[C@@H](C)[C@@H]([C@H](C)[C@@H](O)[C@@H](C)C(=O)[C@H](CC)C2O[C@]3(C=C[C@@H](O)[C@]4(CC[C@@](C)([C@H]5CC[C@](O)(CC)[C@H](C)O5)O4)O3)[C@H](C)C[C@@H]2C)O1` (stereo not given in full), the growth was 7.79% (active).
With `COc1ccc2c(c1)C(=O)/C(=C/c1ccc([N+](=O)[O-])o1)O2`, the growth was -63% (active).
Consider `Cc1ccc(S(=O)(=O)N(C)CCCCCC(=O)O)cc1`, for which the growth was 92.5% (inactive).
In the case of `NC1=NC(c2ccc(Cl)cc2)C2=C(N1)/C(=C/c1ccc(Cl)cc1)CCC2` (stereo not given), the growth was 7.71% (active).
Still for that read-out and setting: the value for `S=C(NCc1ccccc1)NCc1ccccc1` was 97% (inactive).
Still for that read-out and setting: next, `COc1cc2cc(Oc3ccc(NC(=O)c4ccccc4)cc3)c(C)nc2cc1OC`: 104% (inactive); `Cc1c(Cl)cccc1NC(=O)CN1CCOCC1`: 84.2% (inactive).
Take `C=CCN(CC=C)C(=O)[C@H](CC)[C@@H]1CC[C@@H](C)[C@@H]([C@H](C)[C@@H](O)[C@@H](C)C(=O)[C@H](CC)C2O[C@]3(C=CC(=O)[C@]4(CC[C@@](C)([C@H]5CC[C@](O)(CC)[C@H](C)O5)O4)O3)[C@H](C)C[C@@H]2C)O1` (stereo not given in full): the growth is 16.7% (inactive).
As for `CCN1CCN(CCC(=O)Nc2cccc(-n3cc(-c4ccncc4)c(-c4ccc(Cl)c(OC)c4)n3)c2)CC1`, the growth is -23.4% (active).
For `Nc1ccn(Cc2nnc(CCC(=O)c3nc4ccccc4[nH]3)o2)c(=O)n1`, the growth is 89.5% (inactive).
Still for that read-out and setting: the value for `Cc1ccc2nc(Cl)c(-c3nc4ccccc4o3)cc2c1` was 102% (inactive); that for `C/C=C/CSC(C)(C)C(=O)NC` was 98.1% (inactive); that for `COc1cc2c(Nc3ccc(S(N)(=O)=O)cc3)ncnc2c(OC)c1OC` was 105% (inactive).
In the case of `CC(=O)OC1C=CC(OC(C)=O)O1` (stereo not given), the growth is 91.5% (inactive).
The same measure, in the same setting: next, `CC(=O)C1N=NCC1c1ccccc1` (stereo not given): 105% (inactive).
`O=C(CN(C1CCCCC1)C1CCCCC1)Nc1ccc(S(=O)(=O)c2ccc(NC(=O)CN(C3CCCCC3)C3CCCCC3)cc2)cc1`: the growth is -84.2% (active).
On the same count and under the same terms, next, `Cc1c[nH]c(=O)n(Cc2nnc(CCC(=O)c3nc4ccccc4[nH]3)o2)c1=O`: 8.43% (active).
`O=C(CCn1cnc2c(cc(-c3ccccc3)n2-c2ccccc2)c1=O)Nc1ccc(F)cc1`: the growth is 89.9% (inactive).
With `CN(C)CCOc1cccc(NC2=C(Cl)C(=O)C(Nc3cccc(OCCN(C)C)c3)=C(Cl)C2=O)c1`, the growth is -80% (active).
As to `CN1CCN(CCC(=O)Nc2cccc(-n3cc(-c4ccncc4)c(-c4ccc(Cl)c(O)c4)n3)c2)CC1`, the growth was 4.91% (active).
The same measure, in the same setting: the value for `CC(=O)Nc1ccc(CC[C@H]2CCC/C=C/[C@@H]3C[C@H](O)C[C@H]3[C@H](O)/C=C/C(=O)O2)cc1` was -26.2% (active); that for `CN(C)CCN(Cc1ccccc1)c1ccc2ccccc2n1` was 89.7% (inactive); that for `C/C(=N\O)c1ccc(NC(=O)CSc2nnc(-c3ccccc3)n2-c2ccccc2)cc1` was 84% (inactive).
The same measure, in the same setting: the value for `CCC(CC)n1c(C)cc(=O)n1C(CC)CC` was 111% (inactive); that for `CC[C@@H](C(=O)[C@H](C)[C@H](O)[C@@H](C)[C@H]1O[C@H]([C@@H](CC)C(=O)O)CC[C@H]1C)C1O[C@]2(C=C[C@@H](O)[C@]3(CC[C@@](C)([C@H]4CC[C@](O)(CC)[C@H](C)O4)O3)O2)[C@H](C)C[C@@H]1C` (stereo not given in full) was 26.1% (inactive); that for `O=C(O)c1cc([N+](=O)[O-])ccc1Oc1ccccc1` was 90.8% (inactive).
On the same count and under the same terms, the value for `O=[N+]([O-])c1cccc(/C=N/NC(=S)NC23CC4CC(CC(C4)C2)C3)c1` was 88.7% (inactive).
Turning to `COc1cc(C(=O)n2nc(-c3cc(OC)c(OC)c(OC)c3)nc2N)cc(OC)c1OC`, the growth was 82.7% (inactive).
The same measure, in the same setting: the value for `COc1ccc(-c2n[nH]nc2-c2cc(OC)c(OC)c(OC)c2)cc1` was 4.38% (active).
On to `C=CCN(CC=C)C(=O)[C@H](CC)[C@@H]1CC[C@@H](C)[C@@H]([C@H](C)[C@@H](O)[C@@H](C)C(=O)[C@H](CC)C2O[C@]3(C=C[C@@H](O)[C@]4(CC[C@@](C)([C@H]5CC[C@](O)(CC)[C@H](C)O5)O4)O3)[C@H](C)C[C@@H]2C)O1` (stereo not given in full), for which the growth is 9.13% (active).
The same measure, in the same setting: next, `O=C(Nc1cccc2c1CCCC2)c1cc2ccccc2cc1O`: 90.5% (inactive); `O=C1/C=C/[C@@H](O)[C@@H]2C[C@@H](O)C[C@H]2/C=C/CCC[C@H](CCc2ccc(NC(=S)Nc3ccc4c(c3)C(=O)OC43c4ccc(O)cc4Oc4cc(O)ccc43)cc2)O1`: 1.54% (active); `COc1cc(/C=C/c2cc(/C=C/c3ccc(O)c(OC)c3)nc(N)n2)ccc1O`: -76.2% (active).
Still for that read-out and setting: the value for `CC(=O)Oc1cc(OC(C)=O)c2ccccc2c1OC(C)=O` was 92.9% (inactive).
As for `CCOc1ccccc1/C=N\N=C\c1ccccc1O`, the growth was 101% (inactive).
